Source: PubChem (National Center for Advancing Translational Sciences (NCATS))
The list is not random: actives were taken first. Their share in the collection is about 11%.
HEK cytotox = cytotoxic compounds in HEK 293 cells; HEK 293 viability, ATP luminescence (CellTiter-Glo), 48-72 h; Potency, µM (series often up to 115 µM), usual class: inhibitors; 94,000 compounds, 6.6% hits; AID 1345083; further: nearly all actives have a fitted effect of over 60% in size
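Luminescence from cellular ATP, measured with CellTiter-Glo, indicates HEK 293 viability. Cells plated at 250 cells/well are treated with compound for 48 or 72 hr at 37 degree Celsius before reagent addition.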
FLuc inh = inhibitors of firefly (Photinus pyralis) luciferase; 76,000 compounds, 2.5% hits; purified P. pyralis luciferase, luminescence, biochemical; AID 1347043; Potency, µM (doses to about 115 µM), hits mostly inhibitors; P08659; further: nearly all actives have a fitted effect of over 65% in size
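Purified 10nM P. pyralis luciferase with 10uM D-luciferin and 10uM ATP in 50mM Tris acetate pH 7.5, 10mM Mg acetate, 0.01% Tween-20, 0.05% BSA. qHTS titration; luminescence read by CCD imager.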
3T3 cytotox = NIH 3T3 cell cytotoxicity; NIH 3T3 viability, CellTiter-Glo ATP luminescence, 48-72 h; Potency, µM (series often up to 96.7 µM), most hits filed as inhibitors; 94,000 compounds, 4.3% hits; AID 1345082; further: nearly all actives have a fitted effect of over 55% in size
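Cytotoxicity is measured as loss of cellular ATP: NIH 3T3 cells (400/well) are exposed to compound for 48 or 72 hr at 37 °C, then CellTiter-Glo luminescence is imaged after 10 min at room temperature.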
NPR1 antag = blocks ANP-stimulated signaling of human Npr1 receptor. P16066. HEK293 hNpr1 GloSensor cGMP, ANP-stimulated luminescence. Potency, µM (doses to about 46.3 µM), hits mostly inhibitors. 76,000 compounds, 1.6% hits. AID 1347048; calls by dose curve; further: nearly all actives have a fitted effect of over 60% in size
Target sequence (P16066 whole entry, looked up): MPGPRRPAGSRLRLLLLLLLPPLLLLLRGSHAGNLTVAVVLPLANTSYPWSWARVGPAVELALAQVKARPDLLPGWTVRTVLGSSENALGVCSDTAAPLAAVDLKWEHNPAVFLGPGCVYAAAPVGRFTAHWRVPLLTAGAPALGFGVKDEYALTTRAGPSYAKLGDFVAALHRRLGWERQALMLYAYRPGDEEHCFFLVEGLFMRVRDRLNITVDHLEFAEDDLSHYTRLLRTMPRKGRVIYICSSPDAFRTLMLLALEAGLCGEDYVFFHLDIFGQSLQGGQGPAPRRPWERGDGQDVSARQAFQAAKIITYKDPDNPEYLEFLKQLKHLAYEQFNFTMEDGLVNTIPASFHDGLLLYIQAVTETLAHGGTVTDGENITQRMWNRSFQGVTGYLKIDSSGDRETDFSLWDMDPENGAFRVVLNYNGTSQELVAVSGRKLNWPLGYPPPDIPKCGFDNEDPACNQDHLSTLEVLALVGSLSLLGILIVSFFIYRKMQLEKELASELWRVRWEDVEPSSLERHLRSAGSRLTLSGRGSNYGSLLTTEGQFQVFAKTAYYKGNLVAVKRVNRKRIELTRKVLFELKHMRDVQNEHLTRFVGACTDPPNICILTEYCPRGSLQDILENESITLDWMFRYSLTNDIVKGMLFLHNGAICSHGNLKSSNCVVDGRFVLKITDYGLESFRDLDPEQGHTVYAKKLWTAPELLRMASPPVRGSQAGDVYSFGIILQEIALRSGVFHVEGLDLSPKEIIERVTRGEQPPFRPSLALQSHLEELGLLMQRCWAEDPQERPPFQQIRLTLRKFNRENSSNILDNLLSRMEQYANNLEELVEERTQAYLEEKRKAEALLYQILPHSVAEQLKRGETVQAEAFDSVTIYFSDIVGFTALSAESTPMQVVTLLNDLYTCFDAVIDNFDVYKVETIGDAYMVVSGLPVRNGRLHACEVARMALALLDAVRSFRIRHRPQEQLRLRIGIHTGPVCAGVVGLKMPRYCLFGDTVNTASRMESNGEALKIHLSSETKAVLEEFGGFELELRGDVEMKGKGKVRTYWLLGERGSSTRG
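Compound pre-incubated 30 min at room temperature on GloSensor-loaded HEK293 cells stably carrying hNpr1 and the pGS-40F cGMP biosensor. Stimulation uses hNppA at 0.1 nM final; luminescence is taken at baseline and 20 min post-agonist.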
Hits are given with their value; – = inactive; ? = inconclusive; · = no result given. Unless noted, the call rests on the fitted dose curve; in most records, active means well fitted curve in the direction sought with a large enough effect; inconclusive means small, poorly fitted or top-dose-only effect, or another doubt; inactive means no such curve, though single readings can be large; an effect the other way counts as inactive or inconclusive.

SMILES	HEK cytotox	FLuc inh	3T3 cytotox	NPR1 antag
CN(C)CCOCC1(C)COc2ccc(C(=O)NCc3cccc(F)c3)cc2N1 (stereo unspecified)	?	–	?	–
Cc1ccccc1S(=O)(=O)NCCc1noc(-c2cccnc2)n1	–	–	–	–
NC(=O)c1ccc(-c2nc3c([nH]2)CN(c2ncnc4ccsc24)CC3)cc1	31.6µM	–	–	–
CN(Cc1cccnc1)C1CCCc2ccccc21 (stereo unspecified)	56.2µM	–	?	–
O=C(NCc1ccccn1)C1CCN(Cc2ccccc2-c2cccnc2)CC1	–	·	–	·
O=C(Cc1cccs1)N1CCCN(CCc2ccccc2)c2ccccc21	?	–	32µM	–
O=C(Nc1ccccc1)c1ccc2c(c1)OCCN(c1ccccc1)C2	112µM	?	–	?
COCC(=O)N1CCCC1c1nc(CCOc2ccc(F)cc2)no1 (stereo unspecified)	–	·	–	·
C[C@H](C(=O)NCCN1CCOCC1)C1CC[C@@]2(C)Cc3sc(CS(=O)(=O)C(C)(C)C)nc3[C@@H](C)[C@@H]2[C@H]1O (stereo partly specified)	–	–	–	–
O=C(Cc1c[nH]c2ncc(-c3cccnc3)cc12)NCCc1ccccc1	?	–	22µM	–
Clc1ccc(C2Cn3nnc(-c4noc(C5CCCC5)n4)c3CO2)cc1 (stereo unspecified)	?	–	–	–
CN(CCc1ccccc1)CCN1CC2(CCN(c3ncccc3C#N)CC2)OC1=O	40µM	–	?	–
COc1ccc(C(=O)N[C@H]2C[C@@H](c3nc(-c4cncnc4)no3)N(C)C2)cc1	–	?	–	–
Cc1noc2c(-c3cccc(CO)c3)cc(-c3ccc(F)cc3)nc12	70.8µM	–	?	–
Cc1nn(-c2ccc(C(F)(F)F)cc2)c(C)c1[C@@H]1C=C[C@@H](NCc2ccc(N(C)C)cc2)C1	20µM	–	11µM	–
Cc1ccc(C(=O)N(C)C2CCCc3ccccc32)cc1 (stereo unspecified)	79µM	35µM	?	–
N#Cc1cccc(NC(=O)Cn2ccn3nc4c(c3c2=O)CCCC4)c1	–	–	–	–
O=S(=O)(N[C@H]1[C@H](O)[C@H](O)C[C@@H]1c1ccc(C(F)(F)F)cc1)c1ccc(F)cc1	70.8µM	–	?	–
COc1ccccc1-c1cccc(CN2CCCC(C(=O)NCc3cccc(Cl)c3)C2)c1 (stereo unspecified)	14µM	·	32µM	·
Cc1nnc2ccc(N3CCCN(C(=O)c4cccc(Cl)c4)CC3)nn12	–	·	–	·
COc1ccc(CC2CCOC3(CCN(C(=O)CC(C)C)CC3)C2)cc1 (stereo unspecified)	?	–	?	?
COc1cc(OC)cc(C(=O)Nc2ccc3c(c2)CN(Cc2ccccc2)C(=O)C(C)O3)c1 (stereo unspecified)	?	–	?	–
CNC(=O)c1ccc(CNc2nc(CCN)nc3sc(C)c(C)c23)o1	50.1µM	–	?	–
Cn1cc(-c2cccc(CCOc3cnc4c(ccn4CC(=O)O)c3)c2)cn1	–	71µM	?	–
Cc1nn(-c2ccccc2)c2c1C(C(C)C)N(C1CN([S+](=O)([O-])c3c(C)noc3C)C1)C2=O (stereo unspecified)	–	·	–	·
SMILES	HEK cytotox	FLuc inh	3T3 cytotox	NPR1 antag
Cc1nc(CN2C(=O)OC3(CCN(C(=O)CCc4ccccn4)CC3)C2(C)c2ccccc2)cs1 (stereo unspecified)	–	–	?	–
Cc1ccccc1NC(=O)c1cnc2c(c1)N(C(=O)Cc1ccc(C(C)C)cc1)CCC2	100µM	–	89.1µM	?
CNC(=O)CCn1ncc2cc(OCc3ccccc3-c3cccc(C)c3)ccc21	100µM	44.7µM	89.1µM	–
CC(=O)Nc1ccc(C(=O)NC2CCN(c3cc(-c4cccs4)[nH]n3)C2)cc1 (stereo unspecified)	–	–	–	–
COc1cccc(CNC(=O)CN2C(=O)NC(c3ccc(Cl)cc3)C3=C2COC3=O)c1OC (stereo unspecified)	?	–	?	–
COc1ccc(C(=O)N2CCCC3(C2)NC(=O)N(Cc2ccc(Cl)cc2)C3=O)cc1 (stereo unspecified)	50µM	–	–	–
Cc1ccoc1C(=O)N1CCC(N2CCCC(C(=O)NCc3ccccc3)C2)CC1 (stereo unspecified)	–	–	–	–
O=S(=O)(c1cccc2nsnc12)N1CCC2(CCC2N2CCOCC2)CC1 (stereo unspecified)	–	·	–	·
Cn1c([C@H]2CCN(Cc3ccc(F)c(F)c3)C2)nc2ccccc21	50.1µM	–	?	–
Cc1ccccc1CN1CCC2(CC1)COCCN2C(=O)OCc1ccccc1	100µM	–	?	–
Cc1ccc(-c2ccccc2CN2CCC(C(=O)N3CCOCC3)CC2)cc1Cl	79.4µM	·	?	·
NCC(=O)N1CCc2nc(-c3ccco3)nc(N3CC=CCC3)c2CC1	–	–	–	–
COc1ccc(-c2cnc3[nH]cc(CC(N)=O)c3c2)cc1OC	?	–	10µM	–
O=C(Cc1ccccn1)N1CCCC(C(=O)N2CCC(N3CCOC3=O)CC2)C1 (stereo unspecified)	–	·	–	·
CC(=O)Nc1cccc(C(=O)N2CCC(n3cc(-c4nc(C(C)C)no4)nn3)CC2)c1	–	–	–	–
Cc1cc(C)cc(-c2ccc(CN3CCCC3C(=O)N3CCCC(C)C3)cc2)c1 (stereo unspecified)	35µM	·	?	·
COc1cccc(-c2ccc(C(=O)NCCN[S+](C)(=O)[O-])cc2)c1	–	·	–	·
Cc1nn(-c2ccc(C(C)(C)C)cc2)c(C)c1[C@@H]1C=C[C@@H](NC(=O)c2cccs2)C1	35µM	20µM	?	–
CCNC(=O)N1CC(C(=O)NCc2cccc(F)c2)CC(c2ccc(F)c(C)c2)C1 (stereo unspecified)	?	–	?	–
Cc1ccccc1C(=O)N1CCCC(C(=O)N2CCC(N3Cc4cccn4C3=O)CC2)C1 (stereo unspecified)	–	·	–	·
COc1ccc2c(c1)CCc1c-2n[nH]c1C(=O)N1CCc2c(nc3cc(-c4ccccc4)[nH]n3c2=O)C1	–	?	–	–
Cc1noc2c(NCCN(C)C)cc(-c3cccc(C(F)(F)F)c3)nc12	32µM	–	32µM	–
Fc1ccc(CN2CCOC[C@H]2c2ncc(-c3cccc(Cl)c3)[nH]2)cc1	?	–	70.8µM	?
O=c1c2nc(-c3ccc(Cl)cc3)ccc2ncn1Cc1ccccn1	?	–	?	–
O=C(NC1CC1)C1CCCN(Cc2cccc(-c3cccs3)c2)C1 (stereo unspecified)	40µM	·	?	·
SMILES	HEK cytotox	FLuc inh	3T3 cytotox	NPR1 antag
CCc1nc2c(c(-c3ccc(Cl)cc3)n1)CN(Cc1cccc(F)c1)CC2	20µM	–	11.2µM	–
Oc1cccc(CN(Cc2ccsc2)Cc2ccco2)c1	35µM	–	32µM	–
O=C(c1cccc2[nH]ccc12)N1CC(Oc2cccc(-c3nc(-c4ccccc4)no3)c2)C1	35.5µM	?	?	–
COc1ccc(-c2nc(C(=O)N3CCN(c4ncccn4)CC3)n3ccccc23)cc1	?	?	–	–
O=C(NCc1cccc(F)c1)c1nc2c(o1)CCN(CCCc1ccccc1)CC2	?	–	89.1µM	–
Cc1[nH]cnc1CN1CCNc2cc(-c3ccccc3)ncc2C1	?	?	?	–
CN1CCC(N2CC[C@H](c3nc4ccccc4[nH]3)C2)CC1	–	70.8µM	–	–
O=C(NCC1CC1)c1nc2c(o1)CCN(Cc1cccs1)CC2	?	70.8µM	–	–
COc1ccc(CC2CCOC3(CCN(C(=O)c4ccco4)CC3)C2)cc1 (stereo unspecified)	50µM	·	?	·
O=C1CCN(C(=O)[C@@H]2CCCN2Cc2cccc(F)c2)CCCCCCN1	–	–	–	–
